# Active and inactive are the calls of the source.
# Key:
# [1] = optical density shifts of acrAB sulA E. coli – strain DRC41, OD650, 48 h, E. coli filamentation inducer project, primary screen (AID 1152); conditions: higher = more signal, called active from +8 up or from −8 down;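 also: E. coli MC1000 strain DRC41 lacking acrAB efflux pump and sulA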
# [2] = probe aLefty1 binding on compound microarray – biochemical, small-molecule microarray, 635/667 nm fluorescence, primary screen (AID 1153); conditions: higher = more signal;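 also: score merges spot fluorescence with signal-to-noise ratio from the scanned slide images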
# [3] = plasmodial surface anion channel blockers, osmotic lysis – cell-based, P. falciparum Indochina, OD700, 1 h, primary screen (AID 1154); conditions: P. falciparum Indochina infected RBC osmotic lysis, higher = more signal, called active from +8 up or from −8 down
# [4] = plasmodial surface anion channel blockers, osmotic lysis – cell-based, P. falciparum Indochina, OD700, 2 h, primary screen (AID 1155);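 also: lysis reports solute entry through the parasite surface anion channel PSAC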; conditions: P. falciparum Indochina infected erythrocytes, higher = more signal, called active from +8 up or from −8 down
# [5] = changes in parasitized red cell lysis, either direction – P. falciparum Indochina, OD700, 3 h, PSAC antagonist project, primary screen (AID 1156); conditions: P. falciparum-infected erythrocytes, osmotic lysis, higher = more signal, called active from +8 up or from −8 down
# [6] = plasmodial surface anion channel blockers, osmotic lysis – cell-based, P. falciparum Indochina, OD700, 18 h, primary screen (AID 1157); conditions: P. falciparum Indochina infected erythrocytes, osmotic lysis OD700, 18 h; higher = more signal, called active from +8 up or from −8 down
# [7] = S6 kinase pathway phospho-S6 level changes – cell-based, A549, cytoblot, luminescence, serum-stimulated, primary screen (AID 1158); conditions: 5 h, higher = more signal;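 also: serum-stimulated A549 lung adenocarcinoma cells; signal is phosphorylated S6 detected by cytoblot immunostaining with HRP secondary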
# [8] = biological target: NADPH oxidase 2 (Homo sapiens) (UniProt P04839); experiment: compounds shifting NOX2 Amplex Red fluorescence – cell-based, HEK293-NOX2, PMA-stimulated, NOX inhibitor project, primary screen (AID 1159); conditions: 45 min, higher = more signal, called active from +8 up or from −8 down; also: test concentration not given here
# [9] = biological target: NADPH oxidase 4 (Homo sapiens) (UniProt Q9NPH5); experiment: compounds shifting NOX4 Amplex Red fluorescence – cell-based, HEK293-NOX4, tetracycline-induced, NOX inhibitor project, primary screen (AID 1160); conditions: HEK293-NOX4, Amplex Red H2O2 fluorescence, 45 min; higher = more signal, called active from +8 up or from −8 down
# [10] = biological target: NADPH oxidase 5 (Homo sapiens) (UniProt Q96PH1); experiment: compounds shifting NOX5 Amplex Red fluorescence – cell-based, HEK293-NOX5, NOX inhibitor project, primary screen (AID 1161); conditions: HEK293-NOX5, ionomycin, 45 min, higher = more signal
# [11] = compound effects on lung adenocarcinoma cell viability – A549, calcein-AM fluorescence, 48 h, basal, profiling panel (AID 1162); conditions: higher = more signal; also: test concentration not given here
# [12] = compound effects on differentiated 3T3-L1 adipocyte viability – cell-based, 3T3-L1 adipocytes, calcein-AM fluorescence, 48 h, basal, profiling panel (AID 1163); conditions: 3T3-L1 adipocytes viability, higher = more signal; also: test concentration not given here
# [13] = compound effects on hepatocellular carcinoma cell viability – HepG2, calcein-AM fluorescence, 48 h, basal, profiling panel (AID 1164); conditions: higher = more signal; also: test concentration not given here
# [14] = compound effects on multiple myeloma cell viability – MM1S, calcein-AM fluorescence, 48 h, basal, profiling panel (AID 1165); conditions: higher = more signal; also: test concentration not given here
# [15] = calcein-AM signal in unstimulated myeloma cells – cell-based, calcein-AM fluorescence, 48 h, PK04 Diversity Set, profiling panel (AID 1166); conditions: RPMI8226 myeloma viability, higher = more signal;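 also: cells grown under basal conditions without added stimulus; test concentration not given here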
# [16] = JC-1 mitochondrial signal, unstimulated HepG2 cells – cell-based, JC-1 fluorescence, 24 h, 100 nL compound, profiling panel (AID 1167); conditions: HepG2 mitochondrial potential, higher = more signal; also: test concentration not given here
# [17] = JC-1 mitochondrial signal, unstimulated adipocytes – cell-based, JC-1 fluorescence, 3T3-L1 adipocytes, 24 h, 100 nL compound, profiling panel (AID 1168); conditions: JC-1 mitochondrial fluorescence, higher = more signal, called active from +8 up or from −8 down; also: test concentration not given here
# [18] = JC-1 mitochondrial signal, unstimulated myeloma cells – cell-based, JC-1 fluorescence, RPMI8226, 24 h, 100 nL compound, profiling panel (AID 1169); conditions: JC-1 mitochondrial potential fluorescence, higher = more signal; also: test concentration not given here
# [19] = JC-1 mitochondrial signal, unstimulated MM1S myeloma – cell-based, JC-1 fluorescence, 24 h, 100 nL compound, profiling panel (AID 1170); conditions: MM1S mitochondrial potential, higher = more signal; also: test concentration not given here
# [20] = resazurin metabolic signal in A549 cells – cell-based, resazurin fluorescence, 24 h, PK04 Diversity Set, profiling panel (AID 1171); conditions: A549 viability, higher = more signal, called active from +8 up or from −8 down; also: test concentration not given here
# NADPH oxidase 4 (Homo sapiens), sequence (Q9NPH5 whole entry, looked up): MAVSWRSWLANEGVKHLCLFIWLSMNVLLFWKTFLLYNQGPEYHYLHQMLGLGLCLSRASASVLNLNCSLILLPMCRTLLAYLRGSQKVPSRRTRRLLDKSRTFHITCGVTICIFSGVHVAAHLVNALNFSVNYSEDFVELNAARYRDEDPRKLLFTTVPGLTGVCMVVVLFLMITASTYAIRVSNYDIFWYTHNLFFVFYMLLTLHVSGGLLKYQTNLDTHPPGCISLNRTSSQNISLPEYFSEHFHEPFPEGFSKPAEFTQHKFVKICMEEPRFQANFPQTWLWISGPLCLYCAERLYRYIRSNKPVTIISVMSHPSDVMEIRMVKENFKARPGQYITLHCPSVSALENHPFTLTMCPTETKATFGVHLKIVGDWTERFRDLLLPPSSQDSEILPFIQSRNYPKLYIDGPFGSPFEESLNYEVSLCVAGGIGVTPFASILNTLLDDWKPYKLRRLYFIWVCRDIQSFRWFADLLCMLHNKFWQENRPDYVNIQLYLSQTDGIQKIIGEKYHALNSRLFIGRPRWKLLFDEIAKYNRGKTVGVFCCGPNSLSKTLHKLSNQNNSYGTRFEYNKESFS
# NADPH oxidase 2 (Homo sapiens), sequence (P04839 whole entry, looked up): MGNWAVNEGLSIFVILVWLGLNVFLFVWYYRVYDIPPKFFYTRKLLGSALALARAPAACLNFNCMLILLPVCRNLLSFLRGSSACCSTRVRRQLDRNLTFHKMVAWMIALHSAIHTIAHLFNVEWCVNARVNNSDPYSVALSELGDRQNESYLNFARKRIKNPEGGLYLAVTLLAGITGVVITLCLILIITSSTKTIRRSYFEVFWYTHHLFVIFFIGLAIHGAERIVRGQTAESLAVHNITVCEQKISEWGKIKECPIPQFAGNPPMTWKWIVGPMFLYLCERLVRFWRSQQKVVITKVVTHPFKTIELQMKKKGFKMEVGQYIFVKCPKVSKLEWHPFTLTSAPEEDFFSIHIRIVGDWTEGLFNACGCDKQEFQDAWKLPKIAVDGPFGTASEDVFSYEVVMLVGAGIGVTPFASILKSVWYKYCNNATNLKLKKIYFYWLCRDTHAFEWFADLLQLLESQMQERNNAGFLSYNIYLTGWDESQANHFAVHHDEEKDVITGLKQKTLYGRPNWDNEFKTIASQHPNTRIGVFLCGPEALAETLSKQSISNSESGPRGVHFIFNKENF
# NADPH oxidase 5 (Homo sapiens), sequence (Q96PH1 whole entry, looked up): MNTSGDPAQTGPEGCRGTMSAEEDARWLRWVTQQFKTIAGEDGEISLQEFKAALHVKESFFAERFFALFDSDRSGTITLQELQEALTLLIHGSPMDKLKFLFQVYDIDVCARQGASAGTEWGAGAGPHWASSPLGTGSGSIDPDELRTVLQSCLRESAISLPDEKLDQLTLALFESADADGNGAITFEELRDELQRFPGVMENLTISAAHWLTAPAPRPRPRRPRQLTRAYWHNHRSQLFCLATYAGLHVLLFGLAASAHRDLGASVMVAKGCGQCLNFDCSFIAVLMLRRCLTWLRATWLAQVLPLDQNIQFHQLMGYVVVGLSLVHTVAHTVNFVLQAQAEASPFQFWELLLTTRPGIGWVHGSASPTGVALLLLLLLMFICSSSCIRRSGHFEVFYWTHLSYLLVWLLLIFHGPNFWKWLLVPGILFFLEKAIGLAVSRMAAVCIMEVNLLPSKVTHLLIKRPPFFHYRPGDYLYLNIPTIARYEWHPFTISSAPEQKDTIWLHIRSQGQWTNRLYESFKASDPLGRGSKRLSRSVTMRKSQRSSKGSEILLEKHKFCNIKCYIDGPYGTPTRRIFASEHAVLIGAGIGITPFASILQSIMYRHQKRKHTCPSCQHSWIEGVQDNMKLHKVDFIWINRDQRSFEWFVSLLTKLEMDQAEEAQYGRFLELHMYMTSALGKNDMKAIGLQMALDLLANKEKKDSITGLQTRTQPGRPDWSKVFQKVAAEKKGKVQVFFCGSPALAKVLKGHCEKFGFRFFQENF
SMILES,z-score [1],composite z-score [2],z-score [3],z-score [4],z-score [5],z-score [6],z-score [7],z-score [8],z-score [9],z-score [10],z-score [11],z-score [12],z-score [13],z-score [14],z-score [15],z-score [16],z-score [17],z-score [18],z-score [19],z-score [20]
O=C(NCc1ccccc1)[C@@]1(Cc2ccccc2)COC(c2ccc(OCCCO)cc2)=N1,-0.65 (inactive),0.205,29.5 (active),21.2 (active),3.61 (inactive),3.89 (inactive),0.366,-3.55 (inactive),-0.556 (inactive),-2.81,-1.65,-2.05,-2.78,-3.58,-3.06,-2.97,0.558 (inactive),-1.06,-2.9,-2.77 (inactive)
CO[C@H]1COC(=O)[C@@H](OCc2ccccc2)C=C[C@H](C)[C@@H](OC)COC(=O)[C@H](OCc2ccccc2)C=C[C@@H]1C,-0.282 (inactive),-0.0966,-0.0125 (inactive),-0.952 (inactive),-1.35 (inactive),-1.68 (inactive),1.55,-0.174 (inactive),0.433 (inactive),0.467,0.665,1.21,1.45,0.301,0.0913,1.6,0.382 (inactive),-0.262,2.82,1.76 (inactive)
C[N+](C)(C)CCCCNC(=O)[C@@H]1C[C@@H]2C(=O)N3CCC[C@H]3C(=O)N2[C@@H]1c1cccc(OCCO)c1,1.25 (inactive),0.14,2.9 (inactive),-0.732 (inactive),-2.56 (inactive),-2.13 (inactive),0.326,-1.42 (inactive),-0.183 (inactive),-0.87,0.668,1.05,-0.954,-0.732,-0.179,0.428,0.971 (inactive),0.252,0.791,-0.141 (inactive)

# Source: PubChem BioAssay
